Where “and” joins values, the source holds several entries; their conditions need not be identical. Equal entries are not always repeated. Compounds without any hit were thinned out: in the full panel of roughly 83,000, 20% have a hit.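 Cell lines were cultured in 96-well plates, exposed to a single compound concentration, and assessed for percent growth 48 hours later.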 Unmarked numbers belong to inactive results. Calls of active or inactive are those of the source. Rule for the calls: active = growth percent below 10; inactive = the rest.

The test relates to MDA-MB-468 breast. The test is described as follows: NCI-60 one-dose screen, 48 h (100 = growth as untreated, 0 = no growth, -100 = all killed). The settings on record: 10 µM unless noted.
In the case of `COC1(OC)C2(Cl)C=C(c3ccccc3)C1(Cl)C(Cl)=C2Cl` (configuration not stated), the growth is 108%.

As for `COc1ccc(-c2c(C(N)=O)c(N)n(Cc3nc4ccccc4[nH]3)c(=O)c2C#N)c(OC)c1`, the growth was 99.2%.

Consider `C#Cc1nc(/C=C/C(=O)NO)cs1`, for which the growth was 51.7%.

On to `NCC(=O)NS(=O)(=O)OC[C@H]1O[C@@H](n2cnc3c(N)ncnc32)[C@H](O)[C@@H]1O`, for which the growth was -34.3% (active).

`CC1SC(=S)N(c2ccc(Cl)cc2)C1=O` (configuration not stated): the growth was 84.9% and 90.4%.

As to `Clc1ccc(-c2nc(-c3c[nH]c4ncccc34)cs2)cc1`, the growth is 80.2% [100 µM].

Turning to `NC(=O)N1CCOCC1`, the growth was 111%.

With `CC(NCCC(c1ccccc1)c1ccccc1)c1ccccc1` (configuration not stated), the growth was 49%.

Regarding `NC(=O)Nc1ccc2ncnc(Nc3cccc(O)c3)c2c1`, the growth is 67.9%.

For the molecule `CCOC(=O)CCN(CC(C)C)C(=S)Nc1ccccc1`, the growth is 104%.

As to `C/C=C/C=N/NC(=S)Nc1ccccc1`, the growth is 107%.

Consider `CC(C)[C@@H](C)/C=C/[C@@H](C)[C@H]1CCC2=C3C=CC4=CC(=O)CC[C@]4(C)[C@H]3CC[C@@]21C`, for which the growth is 97.3%.

Turning to `COc1ccc(C2=C(CN)C(O)NC(=NCC(=O)c3ccc4ccccc4c3)N2)cc1` (configuration not stated), the growth is 118%.

With `CC1=Cc2ccccc2OC12C=Cc1ccccc1O2` (configuration not stated), the growth was 97%.

`NC(CCCC(N)C(=O)c1ccccc1)C(=O)O` (configuration not stated): the growth is 113%.

For the molecule `CCOC(=O)c1c[nH][nH]c1=O`, the growth is 93.8%.

Turning to `CCN(CC)CCOC(=O)c1ccc(N=Nc2ccc(O)c(OC)c2)cc1`, the growth was 94%.
